Laboratory results taken from PubChem BioAssay AID602449 (Sanford-Burnham Center for Chemical Genomics, 2012).
The whole screen tested about 360,000 compounds, of which about 5,000 (1.4%) were called active. Only a selection was taken, and actives are over-represented in it overall. Values without a mark were called inactive.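 How the source made its calls: active means inhibition of 50% or more, scaled per plate between neutral and stimulator controls; inactive means the rest.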

assay: mitochondrial permeability transition pore inhibitors, primary screen, biochemical, isolated mouse mitochondria, absorbance (AID 602449); details: Ca2+ swelling absorbance, 30 min, at 10 µM, hits give high values;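 further: 0% = DMSO wells given calcium and 100% = 1 mM EGTA wells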

Row | Compound | inhibition
1 | COC(=O)C1(C)NC(c2ccccc2OC)C2C(=O)N(c3ccccc3)C(=O)C21 (centres undefined) | 1.1%
2 | Cc1cc([N+](=O)[O-])c(NC2CCCCC2)c([N+](=O)[O-])c1 | 0.6%
3 | N=c1n(CCc2ccccc2)c2ccccc2n1Cc1ccccc1F | 8.3%
4 | CN(Cc1ccc(F)cc1Cl)S(=O)(=O)c1cccs1 | -2.3%
5 | O=C(NCc1cn2ccsc2n1)Nc1cccc(Cl)c1 | -1.5%
6 | O=C(CNCCC1=CCCCC1)Nc1ccccc1N1CCCCCC1 | 11.6%
7 | CCc1ccc(NC(=O)N[C@H](C(=O)O)C(C)CC)cc1 (some centres undefined) | -1.3%
8 | CN(CC(=O)Nc1ccc(Cl)cc1)CC(=O)Nc1cccc2ccccc12 | 0.6%
9 | CCOC(=O)N1CCN(C(=O)Cc2ccc(-n3c(=S)[nH]c4ccccc4c3=O)cc2)CC1 | -1.2%
10 | Cc1nnc(SC(C(=O)Nc2cc(Cl)cc(Cl)c2)c2ccccc2)[nH]c1=O (centres undefined) | 86.4% (active)
11 | CC(C)(C)c1cc(NC(=O)NN2CCOCC2)nn1-c1c(Cl)cc(Cl)cc1Cl | -1.3%
12 | COCCn1c(CN2CCC(Cc3ccccc3)CC2)nc2c1c(=O)n(C)c(=O)n2C | 83.7% (active)
13 | Cc1ccc(OCc2nnc(NC(=O)OCC(C)C)s2)cc1 | 0%
14 | Cn1nccc1NC(=O)Nc1ccc(OC(F)(F)F)cc1 | 60.1% (active)
15 | Cc1ccn(CC(=O)NC2CCCN(Cc3ccccc3F)C2)n1 (centres undefined) | 0.4%
16 | COc1cccc(C(=O)CC(=O)C(=O)Nc2ccc([N+](=O)[O-])cc2C)c1 | -17.7%
17 | Cc1ccc(-c2nc3c(Cl)cc(C(F)(F)F)cn3c2Cc2cccc(Cl)c2)cc1 | 4.1%
18 | O=c1c2ccccc2nc2n1C(CSc1ccc(Cl)cc1)CN2 (centres undefined) | -1.7%
19 | O=C(NC1CCCC1)C1c2ccccc2OCC(=O)N1CC(F)(F)F (centres undefined) | -0.2%
20 | O=S(=O)(Nc1cccc(-c2ccc(N3CCOCC3)nn2)c1)c1ccc(Cl)c(Cl)c1 | -0.6%
21 | CCCCCCc1cc2cc(-c3nnc(-c4ccccc4)o3)c(=O)oc2cc1O | 96.2% (active)
22 | CSc1nsc(SCC(=O)Nc2cc(C(=O)O)ccc2C)n1 | -0.5%
23 | COC(=O)c1ccccc1NC(=O)CN(Cc1ccc(Cl)cc1)S(C)(=O)=O | 0.4%
24 | O=C(CNC(=O)OCc1ccccc1)Oc1cc2oc(=O)cc(-c3ccccc3)c2cc1Cl | 7.5%

Row | Compound | inhibition
25 | COC(=O)[C@@H](Cc1ccccc1)NC(=O)NCCc1ccccc1 | 0.6%
26 | CCN1CCN(Cc2c(O)ccc3c(=O)c(-c4ccc(OC)c(OC)c4)c(C(F)(F)F)oc23)CC1 | -2%
27 | COc1ccc(/C=C/C(=O)c2c(O)cc(OC)cc2OC)cc1 | 1.2%
28 | CCOC(=O)c1ccccc1NC(=O)CSc1nc2c(sc(=S)n2CC)c(=O)[nH]1 | 5.4%
29 | Cc1ccc2c(=O)cc(C(=O)NCCc3ccc(S(N)(=O)=O)cc3)oc2c1C | -0.4%
30 | CC(C)(C)c1ccc(SCCc2ccncc2)cc1 | 105% (active)
31 | Cc1c(C(=O)OC(C)C)sc(NC(=O)c2cccnc2)c1C#N | 67.6% (active)
32 | CC(C)=CC(=O)Nc1nnc(-c2ccc(F)cc2)s1 | -0.8%
33 | CC(C)c1ccc(CC(=O)N2CCC2(C)C(=O)NS(=O)(=O)c2ccc(C(C)(C)C)cc2)cc1 (centres undefined) | 1.8%
34 | CC(C)N1C(=S)SC(C)(C)C1n1oc(=O)n(-c2ccc(Cl)c(Cl)c2)c1=O (centres undefined) | 92.3% (active)
35 | O=C(Nc1nnc(S(=O)(=O)N2CCCCCC2)s1)c1cccc(Br)c1 | 79.7% (active)
36 | O=C(CSc1ncn[nH]1)Nc1nc(-c2cccc([N+](=O)[O-])c2)cs1 | 8.3%
37 | O=C(Nc1cccc(S(=O)(=O)Nc2ccc(Cl)cc2)c1)c1ccc2c(c1)OCCO2 | 77.8% (active)
38 | Cc1nc2ccccc2cc1OCc1ccc(F)cc1 | 97.1% (active)
39 | CCCCCc1c(-c2cccc(Br)c2)ncn1CCc1ccccc1OC | 1.3%
40 | CSc1ncccc1C(=O)Nc1nc2ccc(F)cc2s1 | 5.6%
41 | COC(=O)c1c(C)[nH]c(C(=O)NCCc2ccc(S(N)(=O)=O)cc2)c1C | 0.1%
42 | C[C@@H](CN1CCC[C@H]1CN1C(N)=NC[C@@H]1Cc1ccccc1)N1C[C@@H](Cc2ccccc2)N(CCCC2CCCC2)C1=N | 73.7% (active)
43 | COc1cc2c3c(c1)/C(=C1/SC(=S)NC1=O)C(=O)N3C(C)(C)C=C2C | 91.4% (active)
44 | CN(C)CCNC(=O)c1ccc(-c2cn3c(-c4ccc(Oc5ccccc5)cc4)cnc3cn2)cc1 | -1.4%
45 | O=C(c1cc(-c2cccc(O)c2)on1)N1CCc2ccccc2C1 | 59.3% (active)
46 | Cc1cccnc1NC(=O)Cn1c(=O)oc2ccccc21 | -0.1%
47 | CCOC(=O)CNC(=O)/C=C/c1c(Cl)cccc1Cl | 0.6%
48 | O=C(O)c1cc(S(=O)(=O)NC2CCCc3ccccc32)ccc1O (centres undefined) | 0.3%

Row | Compound | inhibition
49 | CC(CNc1ccc([N+](=O)[O-])cc1)NC(=O)c1ccccc1Br (centres undefined) | 0%
50 | O=C(CN1CCC(NC(=O)Nc2ccccc2)CC1)Nc1cccc([N+](=O)[O-])c1 | -0.8%
51 | CCc1noc(C)c1C(=O)Oc1ccc(N(C)S(=O)(=O)c2ccc(C)c(C)c2)cc1 | 0.2%
52 | Cc1ccc(NC(=O)NNC(=O)c2sccc2-n2cccc2)cc1 | 1.7%
53 | CCOC(=O)c1cc2cc(-c3c(C(=O)OCC)oc4cc(O)cc(O)c4c3=O)ccc2o1 | 50.9% (active)
54 | COc1ccc(C2c3[nH]c4ccccc4c3CCN2CCCn2cccn2)cc1C (centres undefined) | -1.1%
55 | CC1(C)C2CC=C(/C=N/NC(=O)C3CC3)C1C2 (centres undefined) | -1.7%
56 | CC(C)C[C@H](NC(=O)C1CC(=O)N(c2ccc3c(c2)OCCO3)C1)C(=O)NC1CCCC1 (some centres undefined) | -0.1%
57 | COC(=O)c1noc(C)c1-c1ccnn1C(=O)c1ccc(Cl)cc1 | 5%
58 | CC(C)(c1ccccc1)c1ccc(OCCN2CCCC2)cc1 | 2%
59 | NC(N)=N/N=C/c1ccc(OCc2ccc(Cl)cc2Cl)cc1 | 6%
60 | COc1cc(CCC(=O)Nc2ccncc2Cl)cc(OC)c1OC | 0.5%
61 | Cc1ccc(N(CCC(=O)O)S(=O)(=O)c2cccc(C(F)(F)F)c2)cc1 | 1.1%
62 | Cc1oc2cc([N+](=O)[O-])c(O)c([N+](=O)[O-])c2c1C(=O)c1ccc(Br)cc1 | 74.4% (active)
63 | COc1cccc(NC(=O)Nc2nnc(N3CCCCC3C)s2)c1 (centres undefined) | 0.5%
64 | O=C(COc1ccccc1F)NNC(=O)c1cc(Br)ccc1Cl | -1.8%
65 | Nn1cnnc1N/N=C/c1cc([N+](=O)[O-])c(Cl)cc1Cl | 0.6%
66 | Cc1ccnc(NC(=O)CCC(=O)N(CC(=O)NCc2ccccc2)Cc2ccco2)c1 | -0.3%
67 | CCCCn1c(N)c(N(CCC(C)C)C(=O)COC(=O)c2cccnc2OCC)c(=O)[nH]c1=O | 0.7%
68 | Cc1c(S(=O)(=O)NC(C)c2ccccc2)c(=O)n(C)c(=O)n1C (centres undefined) | 1.4%
69 | Cc1cc(F)ccc1NC(=S)NCCc1ccccc1 | 0%
70 | COc1ccc(C)cc1NC(=S)Nc1ccccc1SC | 0.6%
71 | S=C(Nc1cccc(Cl)c1)Nc1ccc2cn[nH]c2c1 | 55% (active)
72 | CCCCCC(O)c1cccc(OCc2ccc3ccccc3n2)c1 (centres undefined) | 50.9% (active)

Row | Compound | inhibition
73 | CC1CN(C(=S)Nc2ccc(S(N)(=O)=O)cc2)CC(C)O1 (centres undefined) | -0.5%
74 | Cc1onc(-c2ccccc2)c1C(=O)NNC(=S)NC(=O)c1ccc(F)cc1 | 90.1% (active)
75 | O=C(O)c1ccc([N+](=O)[O-])cc1Sc1ccsc1 | 0.7%
76 | S=C(NCCc1ccccc1)N1CCn2cccc2C1c1ccncc1 (centres undefined) | -5.1%
77 | Cc1cc(C(=O)CSc2nc(N)cc(=O)[nH]2)c(C)n1CCc1ccc(Cl)cc1 | -9%
78 | CC(C)(C)c1nnc(NC(=O)C2c3ccccc3Oc3ccccc32)s1 | 6.5%
79 | O=C(Nc1ccc2c(c1)OCCO2)C1CCCC1 | -1.6%
80 | Cc1ccc(C(=O)NCC(=O)O)s1 | -1.7%
81 | O=C(c1cc(COc2c(F)cccc2F)on1)N1CCSCC1 | 2%
82 | COc1cccc(NC(=O)Cn2cnc3sc(C)c(S(=O)(=O)N4CCN(C)CC4)c3c2=O)c1 | 0.8%
83 | COc1ccc(Cl)cc1NC(=O)CN(C)Cc1ccc(OC)c(OC)c1 | 0.9%
84 | COc1ccc(OCCCC(=O)OC(C)C(=O)Nc2ccccc2[N+](=O)[O-])cc1 (centres undefined) | 0.5%
85 | O=c1c2ccccc2nc2n1C(CSCc1cccc(C(F)(F)F)c1)CS2 (centres undefined) | 54% (active)
86 | Cc1nnc(SCC(=O)N2CCOCC2)[nH]c1=O | 26.4%
87 | Clc1ccc(-c2cc(-c3ccccn3)on2)c(Cl)c1 | 2.1%
88 | CCN(C(=O)CSc1nnc(-c2ccc(OC(F)F)cc2)n1N)C1CCS(=O)(=O)C1 (centres undefined) | -1.1%
89 | CSc1ccc(/C=C2\NC(=O)NC2=O)cc1 | 0.6%
90 | COc1ccc(NS(=O)(=O)c2ccc(NC(=S)NC(=O)CC(C)C)cc2)cc1 | 0.5%
91 | CS(=O)(=O)c1ccccc1C(=O)Nc1ccc2sccc2c1 | -0.4%
92 | O=C(CSc1nc(C2CC2)nc2ccccc12)Nc1cccc(O)c1 | -0.4%
93 | C=CCSc1nsc(NC(=O)Nc2cccc(C(C)=O)c2)n1 | 97.4% (active)
94 | COc1cc(S(=O)(=O)Nc2ncn[nH]2)ccc1Cl | -1.7%
